# Measured values reported in PubChem BioAssay (NCATS).
# Records with an inconclusive call do not appear. A call without a number means that no potency is given here. Unmarked numbers belong to inactive results. Calls of active or inactive are those of the source. Unless noted, calls follow the shape of the dose curve; as a rule, active = well fitted curve in the direction sought with a large enough effect; inconclusive = small, poorly fitted or top-dose-only effect, or another doubt; inactive = no such curve, though single readings can be large; an effect the other way counts as inactive or inconclusive. *1 amine or outer side, *2 acyl side, *3 side chain or, on linkers, in order; H or OH if unused. Where a SMILES comes first, the peptide text is derived from it. Bridges are numbered along the chain shown (N, C = ends). [ ]: non-standard residue; d: D form. The star is where a group is joined. pTerphenylCO(4''-OnC5H11) = CCCCCOc1ccc(-c2ccc(-c3ccc(C(=O)*)cc3)cc2)cc1; Orn(4R-OH,5R-OH) = O=C([C@H](C[C@@H](O)[C@@H](O)N[*:3])N[*:1])[*:2]; hTyr(3S-OH,4S-OH) = N[C@H](C(=O)O)[C@H](O)[C@@H](O)c1ccc(O)cc1; Pro(3S-OH,4S-Me) = C[C@H]1CN[C@H](C(=O)O)[C@H]1O; Hyp = O=C(O)[C@@H]1C[C@@H](O)CN1
# Key:
# [1] = target: Calcium and integrin-binding protein 1 (Homo sapiens) (UniProt Q99828); test: Primary qHTS for Identification of Calcium Integrin Binding Protein 1 (CIB1) Competitor (AID 1508620);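 also: GST tagged CIB1 binding a fluorescein labelled alphaIIb integrin peptide tracer; top concentration of the series differs between compounds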
# Calcium and integrin-binding protein 1 (Homo sapiens), sequence (Q99828 whole entry, looked up): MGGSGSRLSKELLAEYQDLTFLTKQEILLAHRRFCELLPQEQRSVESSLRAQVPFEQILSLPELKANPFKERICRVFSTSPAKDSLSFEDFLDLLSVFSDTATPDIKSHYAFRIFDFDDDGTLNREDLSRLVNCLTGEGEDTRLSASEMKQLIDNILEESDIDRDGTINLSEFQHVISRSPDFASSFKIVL
# How it was run: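 Fluorescence polarization competition: GST-tagged CIB1 (1 uM final) preincubated with compound 15 min at room temperature, then FITC-labelled alphaIIb peptide (100 nM final) added. After 15 min at room temperature, polarization read at Ex 480/Em 540.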
# [2] = Primary qHTS for inhibitors of nuclear receptor binding SET domain protein 2 (NSD2) in an isogenic RCH-ACV NSD2 p.E1099K mutant (9B) (AID 1645876); also: nearly all actives have a fitted effect of over 70% in size; also: potency is read from the fitted curve at half-maximal effect
# [3] = target: Cytochrome P450 2C9 (Homo sapiens) (UniProt P11712); test: Cytochrome P450 family 2 subfamily C member 9 (CYP2C9) small molecule antagonists: luciferase biochemical (cell-free) qHTS assay (AID 1645842; active = well fitted curve in the direction sought with a large enough effect in the repeat runs; an effect the other way counts as inactive or inconclusive; also: potency is read from the fitted curve at half-maximal effect; nearly all actives have a fitted effect of over 55% in size)
# Cytochrome P450 2C9 (Homo sapiens), sequence (P11712 whole entry, looked up): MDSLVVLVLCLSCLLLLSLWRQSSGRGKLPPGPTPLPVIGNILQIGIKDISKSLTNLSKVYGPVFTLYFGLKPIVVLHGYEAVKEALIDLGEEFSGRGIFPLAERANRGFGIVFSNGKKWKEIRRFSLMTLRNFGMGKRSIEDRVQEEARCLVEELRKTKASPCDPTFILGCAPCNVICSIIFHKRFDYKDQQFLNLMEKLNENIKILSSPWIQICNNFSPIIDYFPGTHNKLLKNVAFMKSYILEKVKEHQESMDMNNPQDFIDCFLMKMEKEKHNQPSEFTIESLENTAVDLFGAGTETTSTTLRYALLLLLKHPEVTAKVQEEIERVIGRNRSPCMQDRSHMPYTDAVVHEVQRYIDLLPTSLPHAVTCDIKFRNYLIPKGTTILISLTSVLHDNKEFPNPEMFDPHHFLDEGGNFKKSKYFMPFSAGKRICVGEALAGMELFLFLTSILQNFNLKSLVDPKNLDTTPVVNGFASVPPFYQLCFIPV
# How it was run: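 Luminescence, after 20 min with luciferin detection reagent, reflected CYP2C9 turnover during a 1 h NADPH-driven reaction at 37C. Enzyme-substrate mix contained 0.4% bovine serum albumin and was preincubated with compound 10 min at room temperature.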
# [4] = Primary qHTS for inhibitors of nuclear receptor binding SET domain protein 2 (NSD2) in an RCH-ACV wild type WT cells (2C) (AID 1645877); also: nearly all actives have a fitted effect of over 70% in size; also: potency is read from the fitted curve at half-maximal effect
# [5] = target: N-terminal Xaa-Pro-Lys N-methyltransferase 1 (Homo sapiens) (UniProt Q9BV86); test: Confirmatory qHTS for Inhibitors of N-terminal methyltransferase 1 (NTMT1): MTaseGlo Assay (AID 1645874); also: nearly all actives have a fitted effect of over 65% in size; also: potency is read from the fitted curve at half-maximal effect;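 as to activity change, negative = inhibition: luminescence from SAH made as NTMT1 methylates SPKRIA peptide using SAM; series mostly up to about 100 µM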
# N-terminal Xaa-Pro-Lys N-methyltransferase 1 (Homo sapiens), sequence (Q9BV86 whole entry, looked up): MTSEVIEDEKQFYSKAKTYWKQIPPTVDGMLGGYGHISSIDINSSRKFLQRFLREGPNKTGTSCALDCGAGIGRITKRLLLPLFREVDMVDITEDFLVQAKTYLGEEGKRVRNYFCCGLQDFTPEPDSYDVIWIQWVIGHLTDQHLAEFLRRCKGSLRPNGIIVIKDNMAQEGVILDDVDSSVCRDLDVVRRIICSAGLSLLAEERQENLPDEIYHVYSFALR
# How it was run: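 Luminescent MTase-Glo read-out of SAH. 125 nM NTMT1, 100 uM SAM, 1 uM SPKRIA substrate, 30 min RT reaction after 15 min compound preincubation. Normalized to no-enzyme and DMSO controls; Hill fit.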
smiles,measurement,setting,value
COCCNCc1ccc(-c2cc3nccc(Oc4ccc(NC(=O)C5(C(=O)Nc6ccc(F)cc6)CC5)cc4F)c3s2)nc1,Potency,[1],inactive
same,Potency,[2],2.9 µM (active)
CN(C)CCC(CSc1ccccc1)Nc1ccc(S(=O)(=O)NC(=O)c2ccc(N3CCN(Cc4ccccc4-c4ccc(Cl)cc4)CC3)cc2)cc1[N+](=O)[O-] (centres undefined),Potency,[1],inactive
same,Potency,[2],0.916 µM (active)
CCCC(=O)C1(c2ccccc2)CCN(C(=O)[C@@H](Cc2ccc(OC)cc2)NC(=O)[C@@H](N)Cc2cncn2C)CC1,Potency,[1],inactive
same,Potency,[3],19 µM (active)
same,Potency,[4],18.3 µM (active)
COc1cccc(-c2cn(-c3ccc(CCN4CCC(O)CC4)cc3)c3ncnc(N)c23)c1,Potency,[1],inactive
same,Potency,[5],35.5 µM (active)
same,Potency,[2],1.63 µM (active)
same,Potency,[4],1.83 µM (active)
C/C(=C\Cc1c(O)c(Cl)c(C)c(C=O)c1O)CC/C=C(\C)[C@H]1CC(=O)C(C)(C)O1,Potency,[1],inactive
same,Potency,[2],2.52 µM (active)
C=C1C(=O)O[C@H]2CC(=C)[C@H]3CC[C@@](C)(O)[C@@H]3CC12 (some centres undefined),Potency,[1],inactive
same,Potency,[2],12.9 µM (active)
CC1(C)CCCC2(C)C1C(=O)C=C(C(=O)O)C2(O)C(=O)O (centres undefined),Potency,[1],inactive
same,Potency,[2],25.8 µM (active)
C=CC(C)(O)CC/C=C(/C)COC(=O)C(C)C1CCC(C)(C=C)O1 (centres undefined),Potency,[1],inactive
same,Potency,[2],inactive
C/C=C(/C)C(=O)OC1CC(C)(C)CC2C3=CCC4C5(C)CCC(O[C@@H]6O[C@H](C(=O)O)[C@@H](O)[C@H](O)[C@H]6O[C@@H]6O[C@H](CO)[C@H](O)[C@H](O[C@@H]7OC[C@H](O)[C@H](O)[C@H]7O[C@@H]7O[C@H](CO)[C@@H](O)[C@H](O)[C@H]7O)[C@H]6O)C(C)(C)C5CCC4(C)C3(C)C(O)C(O)C12CO (some centres undefined),"activity change, negative = inhibition",[1],-2.71% [at 12.4 µM]
same,Potency,[2],2.18 µM (active)
COc1cc(CCc2ccc(OCC=C(C)C)cc2)cc(OC)c1OC,Potency,[1],inactive
same,Potency,[5],inactive
"CCCCCOc1ccc(-c2ccc(-c3ccc(C(=O)N[C@H]4C[C@@H](O)[C@@H](O)NC(=O)[C@@H]5[C@@H](O)[C@@H](C)CN5C(=O)[C@H]([C@@H](C)O)NC(=O)[C@H]([C@H](O)[C@@H](O)c5ccc(O)cc5)NC(=O)[C@@H]5C[C@@H](O)CN5C(=O)[C@H]([C@@H](C)O)NC4=O)cc3)cc2)cc1 ({pTerphenylCO(4''-OnC5H11)}-[Orn(4R-OH,5R-OH)]T[Hyp][hTyr(3S-OH,4S-OH)]T[Pro(3S-OH,4S-Me)]; lactam 1-C)",Potency,[1],inactive
same,Potency,[5],inactive
same,Potency,[2],inactive
NC(=O)c1cccc2[nH]c(-c3ccc(C4CCCN4)cc3F)nc12 (centres undefined),Potency,[1],inactive
same,Potency,[3],10.7 µM (active)
same,Potency,[4],18.3 µM (active)
C=C1CC[C@@H](O)[C@]2(C)C[C@H]3OC(=O)C(=C)[C@H]3CC12 (some centres undefined),Potency,[1],inactive
same,Potency,[2],16.3 µM (active)
CCOC(=O)N1CCC(CN(Cc2ccc(Cl)cc2)Cc2ccc([N+](=O)[O-])s2)C1 (centres undefined),Potency,[1],inactive
same,Potency,[3],4.25 µM (active)
same,Potency,[4],20.5 µM (active)
O[C@@](Cc1ncc(CC2(C(F)(F)F)CC2)[nH]1)(c1ccc(-n2cccn2)cc1)C(F)(F)F,Potency,[1],inactive
same,Potency,[2],23 µM (active)
C=C(NC(=O)C(=C)NC(=O)c1csc(C2=NC3c4csc(n4)C4NC(=O)c5csc(n5)C(C(C)(O)C(C)O)NC(=O)C5CSC(=N5)/C(=C/C)NC(=O)C(C(C)O)NC(=O)c5csc(n5)C3(CC2)NC(=O)C(C)NC(=O)C(=C)NC(=O)C(C)NC(=O)C(C(C)CC)NC2C=Cc3c(C(C)O)cc(nc3C2O)C(=O)OC4C)n1)C(N)=O (centres undefined),Potency,[1],inactive
same,Potency,[2],2.3 µM (active)
C=C1C(=O)O[C@@H]2C3C(=C(C)[C@@H](O)[C@@H](OC(=O)/C(=C/C)COC(C)=O)[C@@H]12)C(=O)[C@H]1O[C@@]31C (some centres undefined),Potency,[1],inactive
same,Potency,[2],2.82 µM (active)
same,Potency,[4],1.59 µM (active)
CC(=O)O[C@@H]1C2=C(O)C(=O)[C@](C)(OC(C)=O)C(=O)C2=CO[C@@]12O[C@@H](C)CC[C@H]2OC(C)=O,Potency,[1],inactive
same,Potency,[2],inactive
C/C=C(\C)C(=O)O[C@H]1C=C(CO)C(=O)[C@H](OC(C)=O)[C@H]1C(C)C,Potency,[1],inactive
same,Potency,[2],2.84 µM (active)
same,Potency,[4],2.84 µM (active)
Cn1cc(C2=C(c3coc4ccccc34)C(=O)NC2=O)c2cc(Br)ccc21,Potency,[1],inactive
same,Potency,[2],18.4 µM (active)
O=C1COC2(CCN(S(=O)(=O)c3ccc(-c4ccc5cccnc5c4)cc3)CC2)CN1C1CC1,Potency,[1],inactive
same,Potency,[2],inactive
O=C(Cc1cccc(OC(F)(F)F)c1)Nc1ccc(CCCCc2nnc(NC(=O)Cc3ccccn3)s2)nn1,Potency,[1],inactive
same,Potency,[2],inactive
NS(=O)(=O)c1ccc(NC(=O)Nc2ccc(F)cc2)cc1,Potency,[1],inactive
same,Potency,[2],inactive
same,Potency,[4],inactive
COc1cc(-n2cnc3cc(-c4ccc(Cl)cc4)sc3c2=O)ccc1OCCN1CCCC1,Potency,[1],inactive
same,Potency,[2],7.28 µM (active)
same,Potency,[4],5.78 µM (active)
CC1(C)CC[C@]2(C(=O)O)[C@H](O)C[C@]3(C)C(=CCC4[C@@]5(C)CC[C@H](O[C@@H]6O[C@H](CO[C@@H]7OC[C@H](O)[C@H](O)[C@H]7O[C@@H]7OC[C@H](O)[C@H](O)[C@H]7O)[C@@H](O)[C@H](O)[C@H]6O)C(C)(C)C5CC[C@]43C)[C@@H]2C1 (some centres undefined),Potency,[1],inactive
same,Potency,[2],4.35 µM (active)
CC(C)C[C@H](CO)Nc1nc(S[C@@H](C)c2ccccc2)nc2nc(N)sc12,Potency,[1],inactive
same,Potency,[2],26.3 µM (active)
CCC/C=C/C(=O)O[C@H]1CC(C)(C)CC2[C@@]13[C@H](O)C[C@]1(C)[C@@]2(CCC2[C@@]4(C)CC[C@H](O[C@@H]5O[C@H](C(=O)O)[C@@H](O)[C@H](O[C@@H]6O[C@H](CO)[C@H](O)[C@H](O)[C@H]6O[C@@H]6O[C@@H](C)[C@H](O)[C@@H](O)[C@H]6O[C@@H]6OC[C@](O)(CO)[C@H]6O)[C@H]5O[C@@H]5O[C@H](CO)[C@H](O)[C@H](O)[C@H]5O)C(C)(C)C4CC[C@]21C)O[C@H]3O (some centres undefined),"activity change, negative = inhibition",[1],4.06% [at 12.4 µM]
same,Potency,[2],1.73 µM (active)
